PubChem BioAssay (Tox21)
Inconclusive results are not listed. A call without a number means that no potency is given here. Activity calls are given as the source filed them. The call rests on the fitted dose curve; in most records, active means well fitted cell-killing curve with a large enough effect in the repeat runs; inconclusive means weak or mixed curves, or effect the other way; inactive means flat fitted curve, though single readings scatter.

Assays:
[1] = cAMP Responsive Elements (CRE) small molecule antagonists, cell-based qHTS assay: qHTS cell viability counter screen (AID 2060913); further: nearly all actives have a fitted effect of over 40% in size
How it was run: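 CRE-bla HEK293T cells (2,000/well, 18 h) given compound plus NKH477 0.25 uM final for 3 h at 37C; viability counter-screen by CellTiter-Glo luminescence in same wells after 30 min.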

[2] = cAMP Responsive Elements (CRE) small molecule agonists, cell-based qHTS assay: qHTS cell viability counter screen (AID 2060914);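 further: viability read after 3 h of compound exposure; nearly all actives have a fitted effect of over 50% in size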
How it was run: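 HEK 293T CRE-bla; DMEM + 10% dialyzed FBS, 25 mM HEPES; 18 h pre-incubation; compound 3 h, 37 °C/5% CO2; CellTiter-Glo added after reporter read; luminescence after 30 min RT.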

SMILES	Potency [1]	Potency [2]
CCCCCCCCOC(=O)CCCCCCCCC(=O)OCCCCCCCC	inactive	inactive
c1ccc(CCCc2ccncc2)cc1	inactive	inactive
N#CCC(=O)O	inactive	inactive
CCCCOC(=O)CCCCC(=O)OCCCC	inactive	inactive
CCO[Si](CCCS)(OCC)OCC	inactive	inactive
